The values that follow come from article PMC5700166.

This test concerns the target T1, GST-Aq-NF-kB (Amphimedon queenslandica, UniProt A9Y5G7 2-389).
T1 sequence: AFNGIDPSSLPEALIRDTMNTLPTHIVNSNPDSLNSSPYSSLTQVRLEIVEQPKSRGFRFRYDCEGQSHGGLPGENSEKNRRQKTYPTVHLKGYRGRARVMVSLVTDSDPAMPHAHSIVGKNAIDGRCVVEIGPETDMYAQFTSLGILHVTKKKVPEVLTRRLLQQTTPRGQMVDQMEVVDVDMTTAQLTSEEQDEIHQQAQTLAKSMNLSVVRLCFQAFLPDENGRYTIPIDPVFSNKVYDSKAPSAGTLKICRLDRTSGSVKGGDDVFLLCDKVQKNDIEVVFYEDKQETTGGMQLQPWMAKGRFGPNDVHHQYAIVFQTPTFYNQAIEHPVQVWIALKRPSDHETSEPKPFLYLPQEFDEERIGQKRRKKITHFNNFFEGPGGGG
Kind of test: protein-binding microarray (PBM); PBM: ~300 nM protein, 6 mM HEPES pH 7.8, 80 mM KCl, 0.5 mM EDTA, 0.5 mM EGTA, 6% glycerol, 35 ng/ul poly-dIdC, 1% milk, 1 h, room temperature; Ap Aiptasia and Nv Nematostella (sea anemones) / Co Capsaspora / Aq Amphimedon (sponge) / Dm Drosophila / Hu human; RHD is the Rel homology domain; high values mean tight binding. Conditions: dsDNA, one strand shown.

In the case of “CCGATTAACATCAGGACATTCCATGATGTTAATCGGGTCTTGATTCGCTTGACGCTGCTG”, the binding signal was determined as 1.23 z-score. As for “CCGATTAACATCAGGAACTTCCATGATGTTAATCGGGTCTTGATTCGCTTGACGCTGCTG”, the figure is 1.63 z-score. The value for “CCGATTAACATCAACGGAATTTCTGATGTTAATCGGGTCTTGATTCGCTTGACGCTGCTG” was 1 z-score; that for “CCGATTAACATCAGGAAACTTCCTGATGTTAATCGGGTCTTGATTCGCTTGACGCTGCTG” was 1.43 z-score; that for “CCGATTAACATCACGGAGTTTCCTGATGTTAATCGGGTCTTGATTCGCTTGACGCTGCTG” was 3.34 z-score.

The sequence “CCGATTAACATCAGGAGATTCCATGATGTTAATCGGGTCTTGATTCGCTTGACGCTGCTG” showed a binding signal of 1.66 z-score. As for “CCGATTAACATCACTAAAATTCCTGATGTTAATCGGGTCTTGATTCGCTTGACGCTGCTG”, the figure is 1.03 z-score; as for “CCGATTAACATCAAACCCTACTGTGATGTTAATCGGGTCTTGATTCGCTTGACGCTGCTG”, 1.19 z-score; as for “CCGATTAACATCAGGAAAACTCCTGATGTTAATCGGGTCTTGATTCGCTTGACGCTGCTG”, 1.4 z-score. The value for “CCGATTAACATCAGGCAATGCCCTGATGTTAATCGGGTCTTGATTCGCTTGACGCTGCTG” was 1.31 z-score. The sequence “CCGATTAACATCAAGGAATCTCCTGATGTTAATCGGGTCTTGATTCGCTTGACGCTGCTG” gave a binding signal of 1.78 z-score. The value for “CCGATTAACATCAAAATTTTCCATGATGTTAATCGGGTCTTGATTCGCTTGACGCTGCTG” was 1.14 z-score; that for “CCGATTAACATCACGGAATGTCCTGATGTTAATCGGGTCTTGATTCGCTTGACGCTGCTG” was 1.82 z-score; that for “CCGATTAACATCACGGGTTGCCCTGATGTTAATCGGGTCTTGATTCGCTTGACGCTGCTG” was 1.04 z-score. As for “CCGATTAACATCAAGGAAGTTCCTGATGTTAATCGGGTCTTGATTCGCTTGACGCTGCTG”, the figure is 2.07 z-score.

For the sequence “CCGATTAACATCACGGACTGTCCTGATGTTAATCGGGTCTTGATTCGCTTGACGCTGCTG”, the binding signal is 2.22 z-score. The value for “CCGATTAACATCAAGGAACTTCCTGATGTTAATCGGGTCTTGATTCGCTTGACGCTGCTG” was 1.83 z-score; that for “CCGATTAACATCAGGAGTTGCCCTGATGTTAATCGGGTCTTGATTCGCTTGACGCTGCTG” was 3.13 z-score.

In turn, “CCGATTAACATCAGAAATTCCGCTGATGTTAATCGGGTCTTGATTCGCTTGACGCTGCTG” came in with a binding signal of 1.09 z-score. On to “CCGATTAACATCAAGATCCCTTGTGATGTTAATCGGGTCTTGATTCGCTTGACGCTGCTG”, for which the binding signal worked out at 1.08 z-score. As for “CCGATTAACATCAAGGCATTTCCTGATGTTAATCGGGTCTTGATTCGCTTGACGCTGCTG”, the figure is 1.06 z-score; as for “CCGATTAACATCAGGGCAGTCCATGATGTTAATCGGGTCTTGATTCGCTTGACGCTGCTG”, 1.1 z-score. As for “CCGATTAACATCAGAGAAATTCCTGATGTTAATCGGGTCTTGATTCGCTTGACGCTGCTG”, the figure is 1.65 z-score; as for “CCGATTAACATCAAAGAATTTCCTGATGTTAATCGGGTCTTGATTCGCTTGACGCTGCTG”, 1.45 z-score.

With “CCGATTAACATCACGGAATATCCTGATGTTAATCGGGTCTTGATTCGCTTGACGCTGCTG”, the binding signal is 1.48 z-score. As for “CCGATTAACATCAGGAATCGCCCTGATGTTAATCGGGTCTTGATTCGCTTGACGCTGCTG”, the figure is 2.28 z-score. As for “CCGATTAACATCACGGCATTTCCTGATGTTAATCGGGTCTTGATTCGCTTGACGCTGCTG”, the figure is 1.96 z-score. Regarding “CCGATTAACATCAAGGAATGTCCTGATGTTAATCGGGTCTTGATTCGCTTGACGCTGCTG”, the binding signal stood at 1.74 z-score.

On to “CCGATTAACATCACGGAAATGCCTGATGTTAATCGGGTCTTGATTCGCTTGACGCTGCTG”, for which the binding signal is 1.48 z-score. The value for “CCGATTAACATCAAGGAAAAGCCTGATGTTAATCGGGTCTTGATTCGCTTGACGCTGCTG” was 1.11 z-score; that for “CCGATTAACATCAGGAATTCTCCTGATGTTAATCGGGTCTTGATTCGCTTGACGCTGCTG” was 1.31 z-score; that for “CCGATTAACATCACGGCTTTTCCTGATGTTAATCGGGTCTTGATTCGCTTGACGCTGCTG” was 1.72 z-score.

“CCGATTAACATCAAGGATTGCCCTGATGTTAATCGGGTCTTGATTCGCTTGACGCTGCTG” yielded a binding signal of 1.51 z-score. As for “CCGATTAACATCAGGAAAGTTCCTGATGTTAATCGGGTCTTGATTCGCTTGACGCTGCTG”, the figure is 1.9 z-score; as for “CCGATTAACATCACTAAATTTCCTGATGTTAATCGGGTCTTGATTCGCTTGACGCTGCTG”, 1.07 z-score; as for “CCGATTAACATCAGGAAGTGCCCTGATGTTAATCGGGTCTTGATTCGCTTGACGCTGCTG”, 2.55 z-score. The value for “CCGATTAACATCAAGGAGTTTCCTGATGTTAATCGGGTCTTGATTCGCTTGACGCTGCTG” was 2.55 z-score; that for “CCGATTAACATCACGGCAAGTCCTGATGTTAATCGGGTCTTGATTCGCTTGACGCTGCTG” was 1.46 z-score.
